Compound activity from PubChem.
Most compounds without a hit are left out; they make up all but 12% or so of the library.
Pf growth 96h: P. falciparum growth inhibition at 96 hour, primary screen for plastid delayed-death inhibitors; P. falciparum luciferase reporter growth, 96 h; Potency, µM (top dose mostly 28.7 µM), usual class: inhibitors; 6.9% of 320,000 active
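P. falciparum expressing integrated firefly luciferase grown in erythrocytes (2% hematocrit, 0.05% parasitemia final) with compounds for 96 hours at 37 C, 5% CO2. Growth inhibition read as loss of luminescence after adding luciferase detection reagent.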
Pf growth 48h: P. falciparum growth inhibition at 48 hours (one generation) | P. falciparum luciferase growth in erythrocytes, 48 h | Potency, µM (highest dose often 28.7 µM), most hits filed as inhibitors | 5.9% of 310,000 active
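Compounds are pin-transferred into medium, infected erythrocytes (2% hematocrit, 0.1% parasitemia final) are added, and plates sit one parasite generation at 37 C in 5% CO2. Detection reagent is then added and luminescence measured.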
Sm TGR block: blocks Schistosoma mansoni thioredoxin glutathione reductase; purified TGR, DTNB reduction, TNB absorbance 405 nm; 3% of 360,000 active; Q962Y6; Potency, µM (series often up to 114 µM), hits mostly inhibitors; further: nearly all actives have a fitted effect of over 60% in size
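TGR 20 nM + NADPH 100 uM (dispensed conc.), cpd preinc 15 min RT; start with NADPH (500 uM addition) then DTNB (15 mM addition). Kinetic TNB absorbance, 405 nm filter. Four-parameter Hill fit across titration.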
SARS PLP yeast: inhibitors of SARS-CoV papain-like protease in yeast; S. cerevisiae expressing SARS-CoV PLpro, growth rescue; Potency, µM (series often up to 32.9 µM), hits mostly activators; 0.19% of 330,000 active; calls by dose curve; further: nearly all actives have a fitted effect of over 55% in size
Of the large screens only hits and unclear results are named; the others gave an inactive call. Unless noted, the call rests on the fitted dose curve; in most records, active means well fitted curve in the direction sought with a large enough effect; inconclusive means small, poorly fitted or top-dose-only effect, or another doubt; inactive means no such curve, though single readings can be large; an effect the other way counts as inactive or inconclusive.

Cc1cccn2c(=O)c(/C=C(\C#N)C(=O)NCc3ccco3)c(N3CCCCC3)nc12	Pf growth 96h 2.9µM, Pf growth 48h inconclusive
O=C1CSC(c2cn(-c3ccccc3)nc2-c2cc3ccccc3o2)N1Cc1ccccc1 (stereo unspecified)	Pf growth 96h 4.1µM (no result: Pf growth 48h)
CCn1c(=O)c2cc(C(=O)N3CCN(c4cccc(Cl)c4)CC3)sc2c2ccccc21	none (no result: Pf growth 96h, Pf growth 48h, SARS PLP yeast)
CSCC[C@H](NC(=O)COc1ccc(Cl)cc1Cl)c1nc2ccccc2[nH]1	Pf growth 96h inconclusive
O=C(/C=C/c1ccco1)N/C(=C\c1ccco1)C(=O)NCCc1nc2ccccc2[nH]1	Sm TGR block 16µM
Cc1ccc(-c2c[n+]3c(n2-c2ccccc2)CCC3)cc1	Pf growth 96h 0.15µM, Pf growth 48h 1.5µM
COc1ccc(NC(=O)CSc2nc3[nH]ncc3c(=O)[nH]2)c(OC)c1	none (no result: SARS PLP yeast)
COc1cccc(CN(C(=O)c2oc3ccc(Br)cc3c2C)C2CCS(=O)(=O)C2)c1 (stereo unspecified)	none (no result: Pf growth 96h, Pf growth 48h, SARS PLP yeast)
Oc1cccc(C=Nc2cccc3ccccc23)c1O	Sm TGR block 7.94µM
CN(C(=O)c1ccccc1C(=O)OCC(=O)c1ccccc1)c1ccccc1	Pf growth 96h 12µM, Pf growth 48h inconclusive
CCC(O)c1nc2ccccc2n1CCOc1cc(C)cc(C)c1 (stereo unspecified)	none (no result: Pf growth 96h, Pf growth 48h, SARS PLP yeast)
Cc1c(C)c2c(OCC(=O)N3CCC[C@H]3C(=O)O)cc3c(c2oc1=O)CCC(C)(C)O3	Pf growth 96h 13µM, Pf growth 48h inconclusive
C/C(=N\Nc1ccc(S(N)(=O)=O)cc1[N+](=O)[O-])c1ccco1	Sm TGR block 39.8µM
Cc1ccc(CCC(=O)Nc2nccs2)o1	Sm TGR block 45µM
Cc1nc2ncnn2c(C)c1CCC(=O)N1CCN(c2ccccc2)CC1	none (no result: Pf growth 96h, Pf growth 48h, SARS PLP yeast)
Cn1nnnc1Sc1ncnc2scc(-c3ccc(C(F)(F)F)cc3)c12	Pf growth 96h inconclusive, Pf growth 48h inconclusive
COC(=O)c1ccccc1S(=O)(=O)N(Cc1ccco1)Cc1cc2cc(OC)ccc2[nH]c1=O	Pf growth 48h inconclusive, Sm TGR block 7.1µM
COc1cc(OC)c(OC)cc1/C=C1/C(=O)N=C(N)N1C	none
O=C(Nc1ccccc1F)Nc1cccc2ccc(O)cc12	Pf growth 48h inconclusive, Sm TGR block 32µM
CC(C)(C)NC(=O)C(c1ccc(O)cc1)N(Cc1ccco1)C(=O)Cn1nnc(-c2cccs2)n1 (stereo unspecified)	Pf growth 48h 13.1µM, Sm TGR block 17.8µM
Cc1ccc(NC(=O)CCn2nc(-c3ccccc3)c3ccccc3c2=O)c(C)c1	none (no result: Pf growth 96h, Pf growth 48h, SARS PLP yeast)
CCCN(CCC)CC(O)COc1ccc([N+](=O)[O-])cc1 (stereo unspecified)	Pf growth 96h 15µM, Pf growth 48h inconclusive
COC(=O)c1sc2nc(CN3CCOCC3)nc(N3CCOCC3)c2c1C	Pf growth 48h 10.4µM, Sm TGR block inconclusive
O=C(N=C1SCC(=O)N1c1ccccc1Cl)c1ccco1	none
COc1ccc(-c2nc(CS(=O)CC(=O)NC3CCC(C)CC3)c(C)o2)cc1OC (stereo unspecified)	Sm TGR block 35.5µM
CN1CCN(C(=O)c2ccc3c(c2)N(Cc2ccc(Cl)cc2)C(=O)c2ccccc2S3(=O)=O)CC1	none (no result: Pf growth 96h, Pf growth 48h, SARS PLP yeast)
CC1(C)O[C@@H]2C[C@H]3[C@H]4C[C@H](F)C5=CC(=O)C=C[C@@]5(C)[C@@H]4[C@H](O)C[C@]3(C)[C@]2(C(=O)CO)O1	none (no result: Sm TGR block, SARS PLP yeast)
Cc1ccc2oc(=O)c3cc(C(=O)NCCCN4CC(C)CC(C)C4)sc3c2c1 (stereo unspecified)	Pf growth 48h 2.08µM
O=C(NCC1(c2ccccc2)CCCC1)c1ccco1	none
Cc1ccc(NC(=O)C(C)SCC(=O)Nc2ccc(F)cc2)cc1S(=O)(=O)N1CCOCC1 (stereo unspecified)	Pf growth 48h inconclusive (no result: SARS PLP yeast)
COc1ccc(CNC(=O)[C@H](C)N2C(=O)N3CCc4c([nH]c5ccccc45)[C@@]3(C)C2=O)cc1OC	Pf growth 96h 8.3µM, Pf growth 48h inconclusive
CSc1nc(-c2ccco2)nn1C(=O)c1cccs1	Pf growth 96h inconclusive, Sm TGR block inconclusive
CC(=O)c1ccc(NC(=O)c2noc3c2CCC3)cc1	Pf growth 96h inconclusive, Sm TGR block 40µM
O=C1C(Cc2ccccc2)NC(=S)N1c1ccccc1 (stereo unspecified)	Pf growth 48h inconclusive
C=CCOc1c(Br)cc(C2C3=C(CCCC3=O)N(C)C3=C2C(=O)CCC3)cc1OCC	Pf growth 48h inconclusive
Nc1c(C(=O)NC2CC2)sc2nc3c(c(-c4ccco4)c12)CC/C3=C/c1ccco1	Sm TGR block 5.01µM
C#CCOCCOCCOCCNc1nc(N2CCN(C(=O)[C@H]([C@@H](C)CC)n3cc(CCCCN)nn3)CC2)nc(N2CCN(C(=O)[C@H](CCCCN)n3cc(CCCC)nn3)CC2)n1	Pf growth 48h inconclusive
Cc1cc(C)nc(-n2nc(C)cc2NC(=O)CN2CCc3ccccc3C2)n1	Pf growth 48h 4.1µM, Sm TGR block inconclusive
COc1ccc(-c2nc(C)c(C(C)=O)n2O)cc1	Pf growth 96h 4.7µM
CCN(CC)S(=O)(=O)c1ccc(N2CCN(C)CC2)c(NC(=O)CSCC(=O)Nc2cccc(C)c2)c1	Pf growth 96h inconclusive, Pf growth 48h 16.5µM
CC(OC(=O)c1ccc(NC(=O)CC#N)cc1)C(=O)Nc1ccc(Oc2ccccc2)cc1 (stereo unspecified)	Pf growth 96h inconclusive, Pf growth 48h inconclusive, SARS PLP yeast inconclusive
Fc1cc(F)c(C2SCCN2C(=S)Nc2cccc(C(F)(F)F)c2)c(F)c1 (stereo unspecified)	Pf growth 96h 2.94µM, Pf growth 48h inconclusive
COc1ccc2c(C)cc(=S)[nH]c2c1	Pf growth 96h inconclusive
O=C(Cc1c(F)cccc1Cl)Nc1nccs1	Pf growth 96h 15µM, Sm TGR block inconclusive
O=C(Nc1ccc(Oc2ccc(Cl)cc2)c(Cl)c1)c1cc(I)cc(I)c1O	Pf growth 96h inconclusive, Pf growth 48h inconclusive
O=C(c1ccccc1)C(CCC(CN1CCOCC1)C(=O)c1ccccc1)CN1CCOCC1 (stereo unspecified)	Pf growth 96h inconclusive, Sm TGR block 8.91µM
Cc1cn2c(=O)cc(COC(=O)c3ccccc3F)nc2s1	none (no result: Pf growth 96h, Pf growth 48h, SARS PLP yeast)
COc1cccc(CNC(=O)Cc2ccc(NC(=O)N3CCCCc4ccccc43)cc2)c1OC	none (no result: Pf growth 96h, Pf growth 48h, SARS PLP yeast)
CCN(CC)C(=O)CSc1nnc(-c2cc3ccccc3cc2O)n1CC	Pf growth 48h 8.3µM
CCCCC1(O)CC(C(F)(F)F)=NN1C(=O)COc1ccccc1 (stereo unspecified)	Pf growth 96h 0.117µM
CCCc1ccc(C2C3=C(CC(C)(C)CC3=O)NC3=C2C(=O)c2ccccc23)cc1 (stereo unspecified)	Pf growth 96h 3.3µM, Pf growth 48h 9.3µM
CCOC(=O)C1=C(C)NC(C)=C(C(=O)OCC)C1c1ccccc1C=CC(=O)OC(C)(C)C	Pf growth 96h 8.5µM, Pf growth 48h 13µM (no result: Sm TGR block, SARS PLP yeast)
C/C=C(\C)C(=O)OC1CC(C)(C)C[C@H]2C3=CC[C@@H]4[C@@]5(C)CCC(O[C@@H]6O[C@@H](C(=O)O)[C@@H](O)C(O[C@@H]7OC[C@H](O)[C@@H](O)[C@@H]7O[C@@H]7OC(CO)C(O)[C@@H](O)[C@@H]7O)C6O[C@@H]6OC(CO)C(O)C(O)C6O)[C@@](C)(CO)[C@@H]5CC[C@]4(C)[C@]3(C)CC(O)[C@@]12CO (stereo partly specified)	none (no result: Pf growth 96h, Pf growth 48h, Sm TGR block)
CCSC1=C(C#N)C(c2cccc(Br)c2)CC(=O)N1 (stereo unspecified)	Pf growth 48h 6.57µM
Cc1ccc(C(=O)NCC(=O)OCC(=O)Nc2ccc3[nH]c(=O)[nH]c3c2)cc1	none
